The entries come from a sample that favours hits as a whole.
Pf apPOL block – Pf-apPOL inhibitors, biochemical, fluorescence | Plasmodium falciparum apicoplast DNA polymerase (apPOL) | Recombinant Pf-apPOL, molecular beacon fluorescence, 1.5 h | inhibition, % at 10 µM | 0.25% of 210,000 active | AID 1794808, 2022
mHTT CaM bind – mutant huntingtin-calmodulin interaction inhibitors – biochemical, AlphaScreen, primary screen; inhibition, % at 15 µM; 3.6% of 190,000 active; AlphaScreen His-mHTT/GST-CaM binding, luminescence; P42858; AID 1671202, 2021;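 further: 0% = both proteins with DMSO and 100% = one protein alone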
Numbers without * were called inactive; i = inactive; . = no result shown; ! = repeats disagree. No stated cut-off is given here; in the data, active means inhibition above about 50%; inactive means the rest.

SMILES | Pf apPOL block | mHTT CaM bind
Fc1ccc(-c2ncnn2-c2ccc(Cl)cc2)cc1 | -0.5 | -1.0
Oc1ccc(Cl)c2c1NC(c1ccc(Cl)cc1)C1CC=CC21 (centres undefined) | -2.8 | 100.0*
O=C(O)c1ccc([N+](=O)[O-])c2c1NC(C1CC=CCC1)C1CC=CC21 (centres undefined) | 2.2 | 41.0
COc1cccc(C2C=C(c3ccc(C)cc3)Nc3ncnn32)c1OC(F)F (centres undefined) | -12.7 | 35.0
COc1cc(C(=O)O/N=C2\C=CC(=O)C=C2C)cc(OC)c1OC | -0.3 | i
CCCCC[C@H](C)N1C[C@H](COCc2ccccc2)Oc2cc(N3CCC[C@H]3C(N)=O)ccc2S1(=O)=O | -17.8 | 41.7
O=C(NC(c1ccccc1Cl)c1ccc2cccnc2c1O)c1ccccc1 (centres undefined) | 4.4 | 73.0*
COc1ccccc1C=C1Oc2c(ccc3c2CN(Cc2cccnc2)CO3)C1=O | -27.8 | 41.7
Cc1cccc(NC(c2cccc(F)c2)c2ccc3cccnc3c2O)n1 (centres undefined) | -44.5 | 99.0*
NS(=O)(=O)c1ccc(NC(=O)CN2CC(=O)Oc3ccccc32)cc1 | -166.2 | 97.9*
O=C(NC1CCN(C(=O)c2ccc(F)cc2)C1)C1CCC1 (centres undefined) | -3.2 | -5.0
Oc1ccc(Nc2nc(-c3ccc(Cl)c(Cl)c3)cs2)cc1 | -4.2 | 98.0*
COc1ccc(N2C=C(C#N)S(=O)(=O)c3ccc(Cl)cc32)c(C)c1 | -4.5 | -5.5
Cc1ccc(N2C=C(C(=O)N3CCCCC3)S(=O)(=O)c3ccccc32)cc1C | 0.1 | 58.4*
Cn1c2ccccc2n2nc3nc[nH]c(=O)c3c12 | . | 15.1
Cc1ccc(S(=O)(=O)N2CCC(=O)N([C@H](COCc3ccc(Cl)cc3Cl)Cc3ccccc3)CC2)cc1 | -3.9 | -10.0
CCOc1ccc(C(=O)N2CCCN(Cc3noc(-c4ccccc4)n3)CC2)cc1 | 0.7 | 0.8
O=C1N(Cc2ccccc2)c2ccccc2C1(Cc1ccccc1)c1ccccc1 (centres undefined) | -0.5 | .
O=C(NCc1ccccn1)c1ccc2c(c1)NC(=O)C(N1CCCC1)S2 (centres undefined) | -10.9 | 58.0*
COc1cc(OC)cc(C2=Cc3ccccc3C(CC(C)=O)N2c2ccc(-c3cncnc3)cc2)c1 (centres undefined) | -3.1 | 50.1*
CCn1c(=O)c2c(ncn2Cc2ccccc2)n(-c2ccc(F)cc2)c1=O | -0.7 | 5.1
CCn1c(-c2ccc(OC)c(F)c2)csc1=Nc1ccccc1 | -2.9 | 72.0*
CC(C)c1ccc2oc(-c3cc(N)ccc3O)nc2c1 | -7.3 | 62.1*
Cc1ccc(C)c(CN2C(=O)NC3(CCN(C(=O)Cc4ccc(Cl)cc4)CC3)C2=O)c1 | -4.2 | 57.8*
Cc1ccc(C(=O)N2CCCC2COc2ccc(C(=O)N3CCOCC3)cc2)cc1 (centres undefined) | -3.2 | 4.3
SMILES | Pf apPOL block | mHTT CaM bind
Cc1nnc(-c2cccn2CC(=O)Nc2ccccc2C)o1 | 1.1 | -6.0
CC(C)Sc1cccc(C(=O)Nc2nnc(-c3ccnn3C(C)C)o2)c1 | -214.5 | 68.4*
COc1ccc(CN2CCc3nc(Nc4ccc(F)cc4)ncc3C2)cc1 | -0.6 | -0.4
Cc1ccc(Nc2nc(-c3ccc(O)c(O)c3)cs2)nc1 | -4.4 | 79.0*
O=c1[nH]c(O)nc2nc(SCc3ccccc3)sc12 | . | -5.1
COc1ccc(C(=O)N2CCc3c(c(C(=O)NCc4ccc(Cl)cc4)nn3C)C2)cc1 | -1.1 | 80.2*
CCC[C@H]1[C@@H](OC(=O)NCc2ccccc2Cl)CC[C@@]23CCCN2C(=O)CCC[C@@H]13 | -3.4 | 15.9
COc1ccc(NC(c2ccccc2)c2ccncc2)cc1 (centres undefined) | -3.0 | 2.6
C=C1CC23CC1(O)CCC2C12C=CC(O)C(C)(C(=O)O1)C2C3C(=O)O (centres undefined) | -13.6 | .
Cc1cc2c(cc1C)-c1c(ssc1=Nc1ccc(S(N)(=O)=O)cc1)C(C)(C)N2 | . | 19.8
Nc1ccc(Nc2ccc([N+](=O)[O-])cc2)cc1 | -5.1 | 51.5*
O=C(Nc1ccc(Oc2ncnc3cc(Cl)ccc23)nc1)c1ccc(-c2ccccn2)s1 | -3.7 | .
O=C(Nc1ccc2c(N3CCOCC3)ncnc2c1)c1cccc(Br)c1 | -2.8 | 53.6*
Cc1cc2c(cc(C(=O)N3CCOCC3)n2CC2CCC2)s1 | -7.6 | 16.0
Cc1nnc(-c2nnc(NCC3CCCCC3)c3ccccc23)o1 | 1.7 | 33.5
CCOc1ccc(C2C(C#N)=C(C(C#N)C#N)NC(O)(C3CC3)C2[n+]2ccc(C)cc2)cc1 (centres undefined) | -2.8 | 17.0
COc1cccc(C(=O)N2CCC(CCOc3ccc(F)cc3)CC2)c1 | -1.7 | 31.8
Cc1scc2nc(C(=O)N3CCCC3)nc(N3CCC(C)CC3)c12 | -5.7 | 11.2
Cc1ccc(-c2csc(Nc3ccccc3)n2)cc1 | -0.3 | 61.1*
COc1cccc(CNC(=O)c2nc(-c3ccc(C)cc3)n3c2CCCCC3)c1 | 3.4 | 74.4*
Nc1ccc(N)c2c1C(=O)c1c(N)ccc(N)c1C2=O | -2.5 | 92.0*
COc1cc(C2CC(c3ccccc3O)=NN2)ccc1O (centres undefined) | 3.0 | 89.4*
O=C(NC1CC1)c1ccccc1OCC1CCN(C(=O)c2cc(F)cc(F)c2)CC1 | 7.8 | 6.5
O=C(CN1CCc2ccccc2C1C(=O)N1CCCCC1)Nc1ccc(F)cc1Cl (centres undefined) | 2.8 | 68.3*
Oc1oc(-c2ccccc2F)nc1C=Nc1ccc(Cl)cc1Cl | 1.2 | 0.0
SMILES | Pf apPOL block | mHTT CaM bind
CCc1ccc(C2C3=C(CC(C)(C)CC3=O)Nc3ncnn32)cc1 (centres undefined) | -5.4 | -4.3
NS(=O)(=O)c1ccc(NC(=O)c2ccc(F)cc2)cc1 | -1.1 | 2.1
Cc1ccccc1C(=O)Nc1ccc(I)c(C(=O)O)c1 | -4.2 | -4.3
COc1ccc(Br)cc1C(=O)Nc1cccc(-c2nc3ncccc3o2)c1 | 0.6 | -2.0
Cn1cccc1/C=N/NC(=O)c1cccs1 | . | i
Cc1ccc(N=Cc2c(C)[nH]n(-c3ccccc3)c2=O)cc1 | -3.1 | 1.0
CC(C)CNC(=O)c1cncc(-c2ccc(F)cc2F)c1 | 36.8 | 1.2
N#Cc1ccc(/C=C2/SC(=Nc3ccccc3Cl)NC2=O)cc1 | 2.5 | 35.0
Oc1ccc(Oc2ncc(Cl)cc2Cl)cc1 | . | -3.0
COc1ccc(C2CC(c3ccc(Cl)c(Cl)c3)Nc3nc(N)nn32)cc1OC (centres undefined) | 2.0 | 29.0
COc1ccccc1C(NC(=O)C1CCCCC1)c1cc([N+](=O)[O-])c2cccnc2c1O (centres undefined) | -5.0 | 54.0*
O=C(NCc1cccc(C(F)(F)F)c1)C1CCN(c2cnc3nccnc3c2)CC1 | -2.5 | -1.3
CC[C@H]1c2[nH]c3ccc(C(C)C)cc3c2[C@@H]2CCN3C(=O)CCC[C@H]1[C@H]23 | -9.2 | 71.3*
Clc1ccc(-c2csc(Nc3ccc(Oc4ccccc4)cc3)n2)cc1 | 1.3 | 52.0*
CCOc1ccc(NC(=O)c2ccc(Br)cc2F)c([N+](=O)[O-])c1 | 0.7 | 1.1
Cc1oc2cc3oc(=O)c4c(c3cc2c1C)CCC4 | 58.3* | -8.0
CC1=C(C(=O)Nc2cc(C)ccn2)C(c2cccc(Cl)c2Cl)C2=C(CC(C)(C)CC2=O)N1 (centres undefined) | -2.2 | 31.0
CCCCOC(=O)c1c(NC=C2C(=O)OC(C)(C)OC2=O)sc(C(=O)OCC)c1C | -8.4 | -2.9
O=C(NCc1ccc(F)cc1Cl)c1ccc(-c2cncnc2)nc1 | 0.7 | -2.4
